Laboratory results taken from PubChem BioAssay AID504773 (Broad Institute, 2011).
Results with a measured potency or affinity are listed apart.

Target: Golgi-associated PDZ and coiled-coil motif-containing protein (Homo sapiens) (UniProt Q9HD26)
Assay: potency against CAL PDZ-peptide interaction – biochemical, fluorescence polarization, Cerulean-tagged CAL PDZ, cherry-picks, dose response (AID 504773);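 further: 0% = DMSO neutral wells and -100% = excess unlabeled competitor peptide wells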
Settings: CAL PDZ-peptide binding, 1 h; series mostly up to 50 µM; activity change, negative = inhibition: at the top concentration;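 active means polarization signal falls with dose and the fitted half-maximal concentration is at or below ten times the sample's top valid dose; inconclusive means flat curve at 30 to 70% inhibition, or poor fit; inactive means signal rises, flat within 30%, or potency beyond limit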

Activity change, negative = inhibition, inactive:
O=C(OCC(=O)N1CCc2ccccc2C1)c1cccnc1Cl -20.7%
Cc1ccc(CN(Cc2cccnc2)C(=S)Nc2cccc(Cl)c2C)cc1 3.3%
O=C(NCc1ccccc1)c1cc2ccc(O)cc2oc1=O -30.7%
FC(F)(F)c1cc(-c2cccs2)nc2ncnn12 -9.28%
CC1=NN(C(N)=S)C(=O)C1N=Nc1ccc(Cl)cc1 (configuration not stated) 9.11%
CC1CCCN(C(=O)Cc2cccc3ccccc23)C1 (configuration not stated) 9.32%
O=C(OCC(=O)N1CCOCC1)c1ccc[nH]c1=O 33.5%
O=C(COc1ccc(Cl)cc1Cl)Nc1nnc(C2=COCCO2)o1 0.72%
CCC(=O)N1CCC(C(N)=O)(N2CCCCC2)CC1 -11.6%
COc1cc(C2NC(=O)NC(C)=C2C(=O)OC2CCCCC2)cc(Br)c1O (configuration not stated) 23.5%
CC(=O)Nc1cccc(NC(=O)CSc2nnc(NC(=O)c3ccco3)s2)c1 14.6%
O=C(COC(=O)CNC(=O)c1cccc([N+](=O)[O-])c1)NCc1ccco1 9.03%
Cc1nn2c3ccccc3nc2c2ccccc12 -34.8%
CC(C)=Cc1oc2ccc([N+](=O)[O-])cc2c1N1CCOCC1 14.7%
COC(=O)N/N=C/c1sc(N2CCCCC2)nc1-c1cccs1 0.596%
CCN(CC)S(=O)(=O)c1ccc(/C=C/C(=O)OCC(=O)N(C)C)cc1 -4.78%
CC(=O)NC(Cc1ccccc1)C(C)=O (configuration not stated) 13.7%
CSc1ccccc1NC(=O)C1CC(c2c(F)cccc2Cl)=NO1 (configuration not stated) -8.91%
COc1ccc(C(=O)Nc2nccs2)cc1 19.6%
O=C1CN(C(=O)CC2C(=O)NCCN2Cc2ccccc2C(F)(F)F)CCN1 (configuration not stated) 6.69%
COc1ccc(/C=C/C(=O)Nc2ccc3nc4n(c(=O)c3c2)CCCC4)cc1OC -58.9%
O=C(CSc1nc2c(sc3ccccc32)c(=O)n1Cc1ccccc1)NCC1CCCO1 (configuration not stated) 13.4%
O=C1CSC(=Nc2ccccc2Cl)N1 5.39%
COc1ccccc1C(=O)Nc1ccc2c(c1)CN(C(=O)CSC)CC2 5.71%
CCOC(=O)C1=C(C)OC(N)=C(C#N)C1c1cccc(C)c1 (configuration not stated) 8.6%
CCOc1ccc(S(=O)(=O)N2CCCCC2)c(C)c1C -5.43%
COc1ccccc1Oc1coc2cc(OC(=O)N3CCOCC3)ccc2c1=O 1.18%
Cc1ccc2nc(-c3cccc(Br)c3)cc(C(=O)NC3=NCCS3)c2c1 7.84%
S=C(NCCc1ccccc1)NC1CCC(NC(=S)NCCc2ccccc2)CC1 (configuration not stated) 18.7%
Cc1cc(NC(=O)CSc2nnc(-c3ccccc3)c(-c3ccccc3)n2)no1 -11.7%
Cc1ccc(C(=O)NC(=S)N2CCN(c3cc(C)ccc3C)CC2)cc1 -8.14%
CCOc1ccc(C(=O)NC2CC3CCCC(C2)N3Cc2ccccc2)cc1 (configuration not stated) -24.1%
O=C(Oc1c(CN2CCOCC2)cc(Cl)c2cccnc12)c1ccc(F)cc1 -18%
O=C(CSc1nccc(=O)[nH]1)Nc1ccc(Oc2ccccc2)cc1 -22.5%
Cc1[nH]c2ccccc2c1C(=O)CSc1nc2ncc(Cl)cc2[nH]1 27.6%
CN(Cc1nccn1C)C(=O)c1cc(COc2ccc3ncccc3c2)on1 16.5%
c1cc(-c2nnc(-c3ccncc3)o2)ccn1 18.2%
